About 83,000 compounds went through this panel and 20% of them were active in at least one assay; those are over-represented in the sample as a whole.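 Single-concentration screen, 48 h exposure, 96-well plates. Endpoint: percent growth. Below 10 = active.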
Key:
Assay in all cases: NCI-60 one-dose screen, 48 h (100 = growth as untreated, 0 = no growth, -100 = all killed)
RPMI-8226 leukemia = conditions: 10 µM
OVCAR-8 ovarian = conditions: 10 µM
OVCAR-5 ovarian = conditions: 10 µM
OVCAR-4 ovarian = conditions: 10 µM
SK-OV-3 ovarian = conditions: 10 µM
IGROV1 ovarian = conditions: 10 µM
OVCAR-3 ovarian = conditions: 10 µM
HS 578T breast = conditions: 10 µM
NCI/ADR-RES ovarian = conditions: 10 µM
T-47D breast = conditions: 10 µM
BT-549 breast = conditions: 10 µM
MDA-MB-435 melanoma = conditions: 10 µM
SW-620 colon = conditions: 10 µM
MCF7 breast = conditions: 10 µM unless noted
HCT-116 colon = conditions: 10 µM
HCC-2998 colon = conditions: 10 µM
KM12 colon = conditions: 10 µM
SR leukemia = conditions: 10 µM

Measured: growth

CC1SC(N)=NC1=O (configuration not stated)
inactive: RPMI-8226 leukemia 96.7% | OVCAR-8 ovarian 105% | OVCAR-5 ovarian 85.9% | OVCAR-4 ovarian 117% | SK-OV-3 ovarian 115% | IGROV1 ovarian 108% | OVCAR-3 ovarian 116% | HS 578T breast 108% | NCI/ADR-RES ovarian 106% | T-47D breast 106% | BT-549 breast 123% | MDA-MB-435 melanoma 109% | SW-620 colon 112% | MCF7 breast 103% | HCT-116 colon 108% | HCC-2998 colon 107% | KM12 colon 110%

CC(=O)Nc1ccc(NC(C)=O)c2c1C(=O)c1ccccc1C2=O
inactive: SR leukemia 78.9% | OVCAR-8 ovarian 92.8% | OVCAR-5 ovarian 88.4% | SK-OV-3 ovarian 88.5% | IGROV1 ovarian 67% | OVCAR-3 ovarian 104% | NCI/ADR-RES ovarian 95.4% | T-47D breast 81.2% | BT-549 breast 36.4% | MDA-MB-435 melanoma 107% | SW-620 colon 91% | MCF7 breast 87.3% | HCT-116 colon 79.3% | HCC-2998 colon 105% | KM12 colon 94.5%

CCCC(=O)c1cc(C)ccc1OC
inactive: RPMI-8226 leukemia 110% | OVCAR-8 ovarian 111% | OVCAR-5 ovarian 101% | OVCAR-4 ovarian 106% | SK-OV-3 ovarian 109% | IGROV1 ovarian 94.1% | OVCAR-3 ovarian 112% | HS 578T breast 118% | NCI/ADR-RES ovarian 112% | T-47D breast 105% | BT-549 breast 107% | MDA-MB-435 melanoma 116% | SW-620 colon 114% | MCF7 breast 103% | HCT-116 colon 107% | HCC-2998 colon 111% | KM12 colon 110%

COc1ccc(C2(O)CCCCC2)cc1
inactive: RPMI-8226 leukemia 95.6% | OVCAR-8 ovarian 107% | OVCAR-5 ovarian 111% | OVCAR-4 ovarian 112% | SK-OV-3 ovarian 107% | IGROV1 ovarian 111% | OVCAR-3 ovarian 116% | HS 578T breast 93.5% | NCI/ADR-RES ovarian 104% | T-47D breast 98.2% | BT-549 breast 112% | MDA-MB-435 melanoma 107% | SW-620 colon 102% | MCF7 breast 102% | HCT-116 colon 99.1% | HCC-2998 colon 104% | KM12 colon 107%

COC(=O)c1ccccc1Br
inactive: RPMI-8226 leukemia 104% | OVCAR-8 ovarian 105% | OVCAR-5 ovarian 82.2% | OVCAR-4 ovarian 103% | SK-OV-3 ovarian 107% | IGROV1 ovarian 108% | OVCAR-3 ovarian 106% | HS 578T breast 113% | NCI/ADR-RES ovarian 100% | T-47D breast 109% | BT-549 breast 109% | MDA-MB-435 melanoma 98.5% | SW-620 colon 109% | MCF7 breast 106% | HCT-116 colon 92% | HCC-2998 colon 106% | KM12 colon 94.7%

COc1cc2nc3cc([N+](=O)[O-])ccc3c(Cl)c2cc1OC
inactive: SR leukemia 91.7% | OVCAR-8 ovarian 88.2% | OVCAR-5 ovarian 86.3% | SK-OV-3 ovarian 106% | IGROV1 ovarian 89.7% | OVCAR-3 ovarian 123% | HS 578T breast 112% | NCI/ADR-RES ovarian 103% | T-47D breast 83.2% | BT-549 breast 51.3% | MDA-MB-435 melanoma 93.2% | SW-620 colon 104% | MCF7 breast 83% | HCT-116 colon 95.7% | HCC-2998 colon 106% | KM12 colon 110%

OC1OC(COC(c2ccccc2)(c2ccccc2)c2ccccc2)C(O)C(O)C1O (configuration not stated)
inactive: RPMI-8226 leukemia 95.9% | OVCAR-8 ovarian 93.7% | OVCAR-5 ovarian 95.9% | OVCAR-4 ovarian 84.1% | SK-OV-3 ovarian 99.9% | IGROV1 ovarian 95.3% | OVCAR-3 ovarian 104% | HS 578T breast 105% | NCI/ADR-RES ovarian 104% | T-47D breast 87.5% | BT-549 breast 99.6% | MDA-MB-435 melanoma 90.9% | SW-620 colon 105% | MCF7 breast 93.3% | HCT-116 colon 90.7% | HCC-2998 colon 110% | KM12 colon 107%

COc1cc2c3c(n(C)c(=O)c2cc1OC)-c1cc2c(cc1C3=O)OCO2
inactive: SR leukemia 17.6% | OVCAR-5 ovarian 78.4% | OVCAR-4 ovarian 55.8% | SK-OV-3 ovarian 74.6% | IGROV1 ovarian 11.3% | OVCAR-3 ovarian 104% | HS 578T breast 102% | NCI/ADR-RES ovarian 77.5% | T-47D breast 28.2% | BT-549 breast 68.6% | MDA-MB-435 melanoma 72.3% | SW-620 colon 58.8% | MCF7 breast 26.8% | HCT-116 colon 51.5% | HCC-2998 colon 64.5% | KM12 colon 83.9%

CC1(C)N=C(N)N=C(N)N1c1ccc(Cl)cc1
inactive: SR leukemia 52.7% | OVCAR-8 ovarian 30.8% | OVCAR-4 ovarian 55% | SK-OV-3 ovarian 61% | IGROV1 ovarian 35.9% | OVCAR-3 ovarian 69.9% | T-47D breast 94.6% | BT-549 breast 76% | MDA-MB-435 melanoma 28.8% | SW-620 colon 34.3% | MCF7 breast 41.1% | HCT-116 colon 25.1% | HCC-2998 colon 36.8%

O=C1OC(c2ccc(F)cc2)CC1CN1CCOCC1 (configuration not stated)
inactive: RPMI-8226 leukemia 75.6% | OVCAR-8 ovarian 99.5% | OVCAR-5 ovarian 112% | OVCAR-4 ovarian 101% | SK-OV-3 ovarian 107% | IGROV1 ovarian 104% | OVCAR-3 ovarian 101% | HS 578T breast 113% | NCI/ADR-RES ovarian 101% | T-47D breast 93.6% | BT-549 breast 95.5% | MDA-MB-435 melanoma 109% | SW-620 colon 102% | MCF7 breast 97.6% | HCT-116 colon 92.5% | HCC-2998 colon 98.8% | KM12 colon 102%

Source: PubChem BioAssay (NCI)
